Results on five compounds are retold here after PubChem BioAssay.

Experiment [1] in a line: anti-His antibody binders, primary screen, artefact control for SMM control protein annotation, biochemical, small-molecule microarray, 635 nm fluorescence (AID 1128).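 Note: score merges feature fluorescence with signal-to-noise for each printed compound spot.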 To be noted: anti-His Alexa647 antibody binding, higher = more signal.
For experiment [2], the system named is Human papillomavirus type 1a E7 protein (residues 1-88). In words: HPV1a E7 small-molecule binders, primary screen, biochemical, small-molecule microarray, residues 1-88, 635 nm (AID 1129). To be noted: small-molecule microarray binding, fluorescence 635 nm; higher = more signal.
Experiment [3] concerns the target Focal adhesion kinase 1 (Homo sapiens) (UniProt Q05397). In words: small-molecule microarray binders of FAK, primary screen, biochemical, 635/667 nm fluorescence, BSA, DTT (AID 1130).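 Note: composite of spot emission at 667 nm and signal to noise over triplicate slides.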 The note with it: PTK2 binding, 635 nm fluorescence, higher = more signal.
Experiment [4] deals with Fibrinogen (Alexa647-labelled). Put plainly: fibrinogen binders on compound microarrays, profiling panel, artefact control for SMM control-protein annotation, biochemical, small-molecule microarray, 635/667 nm fluorescence (AID 1131).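 Note: z-score merges 667 nm fluorescence with per-spot signal-to-noise over triplicate slides.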 To be noted: fibrinogen-A647 binding fluorescence, higher = more signal.
Experiment [5] deals with Follistatin (Homo sapiens) (UniProt P19883). In words: follistatin binders on small-molecule microarrays, primary screen, biochemical, small-molecule microarray, 635/667 nm fluorescence (AID 1132). To be noted: FST binding, 635 nm fluorescence, higher = more signal.
The target in experiment [6] is Fibroblast growth factor 2 (Homo sapiens) (UniProt P09038). Put plainly: FGF2 binders on small-molecule microarrays, primary screen, biochemical, small-molecule microarray, 635/667 nm fluorescence (AID 1133). The note with it: small-molecule microarray binding, FGF2, fluorescence 635/667; higher = more signal.
Experiment [7] is described as follows: mitochondrial membrane potential change in A549 cells, profiling panel, cell-based, JC-1 fluorescence, basal, 24 h, 100 nL (AID 1138).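 Note: A549 lung adenocarcinoma cells under basal conditions with no added stimulus; test concentration not given here.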 The note with it: higher = more signal.
In the next experiment the test system is Lefty1. In words: Lefty1 binders on small-molecule microarrays, primary screen, biochemical, small-molecule microarray, 635/667 nm fluorescence (AID 1139). To be noted: small-molecule microarray binding, fluorescence 635/667; higher = more signal.
In experiment [8] the test system is wheat germ agglutinin (Triticum aestivum), Alexa647-labelled. Put plainly: wheat germ agglutinin binders on compound microarrays, profiling panel, artefact control for SMM control-protein annotation, biochemical, small-molecule microarray, 635/667 nm fluorescence (AID 1140).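 Note: score merges 667 nm feature emission with signal to noise over triplicate slides.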 To be noted: WGA-A647 binding, 635 nm fluorescence, higher = more signal.
Experiment [9] has as its target Luciferin 4-monooxygenase (Photinus pyralis) (UniProt P08659). Put plainly: firefly luciferase enzyme inhibitors, primary screen, biochemical, luminescence, purified enzyme, 2006 set (AID 1141).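 Note: cell-free assay with purified firefly luciferase at 100 ng per well in PBS; test concentration not given here.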 The note with it: SteadyGlo luminescence, 30 min, higher = more signal, called active from +8 up or from −8 down.
Experiment [10] relates to Wnt5a (protein binding on small-molecule microarray). In words: Wnt5a binders on small-molecule microarray, primary screen, biophysical, 635/667 nm fluorescence (AID 1142).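 Note: fluorescence read at 667 nm with signal to noise per printed feature.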 To be noted: 635 nm fluorescence, higher = more signal.
Experiment [11] is described as follows: cell viability in Huh7 cells, primary screen, cytotoxicity control for HCV replication inhibitor project, CellTiter-Glo luminescence, basal, 48 h (AID 1143).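 Note: Huh7 hepatoma cells carrying a hepatitis C replication reporter with no stimulus; test concentration not given here.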 To be noted: Huh7 HCV replicon, higher = more signal, called active from +8 up or from −8 down. Background: In ATP-based viability assays light output follows the ATP content of the culture.
A short description of experiment [12]: P. aeruginosa biofilm formation inhibitors, primary screen, PAO1 strain, BacTiter-Glo luminescence, LB-PBS (AID 1144). The note with it: 12 h, higher = more signal.
A short description of experiment [13]: CREB reporter modulators without forskolin, primary screen, cell-based, PC12, CRE-LacZ reporter, unstimulated (AID 1145). The note with it: no forskolin, luminescence, 4.5 h, higher = more signal, called active from +8 up or from −8 down.
Experiment [14] in a line: CREB reporter modulators under forskolin, primary screen, cell-based, PC12, CRE-LacZ reporter, forskolin-stimulated (AID 1146).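 Note: PC12 cells with 6xCRE LacZ reporter stimulated by forskolin 10 µM; beta-galactosidase reporter signal reflecting CREB driven transcription.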 The note with it: luminescence, 4.5 h, higher = more signal, called active from +8 up or from −8 down.
In experiment [15] the target is Streptavidin (Streptomyces avidinii) (UniProt P22629). In words: streptavidin binders on small-molecule microarray, primary screen, artefact control for SMM compound annotation, biophysical, 635/667 nm fluorescence (AID 1147).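 Note: signal reflects streptavidin binding to arrayed compounds as a control protein.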 To be noted: streptavidin binding, higher = more signal.
The nature of experiment [16]: small-molecule binders of probe aInhba, primary screen, biochemical, small-molecule microarray, 635/667 nm fluorescence (AID 1148).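 Note: score merges 667nm spot fluorescence with signal-to-noise for antibody binding to printed compounds.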 To be noted: higher = more signal.
The target in experiment [17] is Torsin-1A (Homo sapiens) (UniProt O14656). In words: torsin A binders from cell lysate, primary screen, small-molecule microarray, wild-type, 635/667 nm (AID 1149). To be noted: COS7 hTOR1A-WT lysate, 635 nm fluorescence, higher = more signal.
Experiment [18] has the same target. In words: small-molecule binders of mutant TOR1A in lysate, primary screen, cell lysate, small-molecule microarray, COS7 lysate, 635/667 nm fluorescence (AID 1150).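 Note: score pools 667 nm emission and signal to noise measuring lysate protein binding.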 To be noted: COS7 hTOR1A mutant lysate, 635 nm fluorescence, higher = more signal.
The subject of experiment [19] is Sonic hedgehog protein (Shh). Put plainly: small-molecule binders of Shh protein, primary screen, biochemical, small-molecule microarray, 635/667 nm fluorescence (AID 1151).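 Note: Shh protein binding to compounds spotted on small-molecule microarray slides; score combines spot fluorescence intensity with signal-to-noise across triplicate slides.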 To be noted: small-molecule microarray binding, 635 nm fluorescence; higher = more signal.

Activity calls are given as the source filed them. Unless noted, the rule behind the calls is not given here.

Sequence of Focal adhesion kinase 1 (Homo sapiens) (Q05397 whole entry, looked up): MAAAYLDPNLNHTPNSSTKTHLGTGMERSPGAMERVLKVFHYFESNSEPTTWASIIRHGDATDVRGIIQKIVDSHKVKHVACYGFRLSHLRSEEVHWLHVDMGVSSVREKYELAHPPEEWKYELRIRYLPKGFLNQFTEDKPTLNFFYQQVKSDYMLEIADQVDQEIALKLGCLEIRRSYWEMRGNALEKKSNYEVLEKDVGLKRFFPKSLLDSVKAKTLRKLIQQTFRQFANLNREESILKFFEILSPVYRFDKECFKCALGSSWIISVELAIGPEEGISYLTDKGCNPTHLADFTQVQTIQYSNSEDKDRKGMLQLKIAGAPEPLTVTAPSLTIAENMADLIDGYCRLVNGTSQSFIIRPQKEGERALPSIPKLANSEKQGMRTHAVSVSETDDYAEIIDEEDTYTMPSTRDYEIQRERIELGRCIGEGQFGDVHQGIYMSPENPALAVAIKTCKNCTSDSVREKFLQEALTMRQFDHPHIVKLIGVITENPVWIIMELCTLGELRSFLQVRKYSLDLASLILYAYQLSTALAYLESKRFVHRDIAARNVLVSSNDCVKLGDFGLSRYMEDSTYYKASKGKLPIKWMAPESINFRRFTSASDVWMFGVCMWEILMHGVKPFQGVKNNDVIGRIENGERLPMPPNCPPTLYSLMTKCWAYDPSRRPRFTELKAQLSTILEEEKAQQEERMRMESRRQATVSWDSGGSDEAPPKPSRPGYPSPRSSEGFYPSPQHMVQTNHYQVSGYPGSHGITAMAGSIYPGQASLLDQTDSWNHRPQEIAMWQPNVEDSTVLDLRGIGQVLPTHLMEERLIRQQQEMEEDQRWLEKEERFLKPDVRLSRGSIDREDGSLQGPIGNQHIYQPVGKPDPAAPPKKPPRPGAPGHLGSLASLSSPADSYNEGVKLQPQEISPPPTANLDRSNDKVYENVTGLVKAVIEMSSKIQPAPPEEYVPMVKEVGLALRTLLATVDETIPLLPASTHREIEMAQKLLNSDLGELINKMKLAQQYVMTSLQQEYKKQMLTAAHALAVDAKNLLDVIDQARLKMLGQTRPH
Sequence of Streptavidin (Streptomyces avidinii) (P22629 whole entry, looked up): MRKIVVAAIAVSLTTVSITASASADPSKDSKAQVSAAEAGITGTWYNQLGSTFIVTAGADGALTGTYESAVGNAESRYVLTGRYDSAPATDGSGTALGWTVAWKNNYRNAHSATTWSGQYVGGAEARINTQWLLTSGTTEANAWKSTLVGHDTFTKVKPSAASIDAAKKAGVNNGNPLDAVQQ
Sequence of Torsin-1A (Homo sapiens) (O14656 whole entry, looked up): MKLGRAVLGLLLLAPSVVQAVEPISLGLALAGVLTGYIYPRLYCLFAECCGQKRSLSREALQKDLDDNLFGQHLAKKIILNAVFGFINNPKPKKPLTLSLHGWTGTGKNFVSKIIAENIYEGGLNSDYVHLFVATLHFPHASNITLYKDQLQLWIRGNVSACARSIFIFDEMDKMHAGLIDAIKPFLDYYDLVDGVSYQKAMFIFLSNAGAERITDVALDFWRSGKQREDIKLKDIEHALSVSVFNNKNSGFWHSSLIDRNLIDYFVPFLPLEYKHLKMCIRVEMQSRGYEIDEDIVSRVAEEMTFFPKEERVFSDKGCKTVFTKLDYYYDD
Sequence of Luciferin 4-monooxygenase (Photinus pyralis) (P08659 whole entry, looked up): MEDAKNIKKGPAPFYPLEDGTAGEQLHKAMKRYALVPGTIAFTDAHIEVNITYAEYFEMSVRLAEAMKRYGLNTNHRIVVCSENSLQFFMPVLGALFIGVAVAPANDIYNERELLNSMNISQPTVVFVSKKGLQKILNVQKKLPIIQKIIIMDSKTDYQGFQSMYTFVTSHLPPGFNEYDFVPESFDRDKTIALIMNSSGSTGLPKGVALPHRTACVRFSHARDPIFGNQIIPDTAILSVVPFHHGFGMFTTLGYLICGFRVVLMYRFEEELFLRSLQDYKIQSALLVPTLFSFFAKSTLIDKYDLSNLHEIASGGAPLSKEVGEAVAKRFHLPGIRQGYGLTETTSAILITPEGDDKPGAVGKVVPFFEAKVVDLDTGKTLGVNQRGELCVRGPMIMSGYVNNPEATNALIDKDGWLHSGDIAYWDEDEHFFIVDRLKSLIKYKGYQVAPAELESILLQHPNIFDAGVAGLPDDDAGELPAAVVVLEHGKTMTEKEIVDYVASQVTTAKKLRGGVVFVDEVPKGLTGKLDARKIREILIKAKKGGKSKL
Sequence of Follistatin (Homo sapiens) (P19883 whole entry, looked up): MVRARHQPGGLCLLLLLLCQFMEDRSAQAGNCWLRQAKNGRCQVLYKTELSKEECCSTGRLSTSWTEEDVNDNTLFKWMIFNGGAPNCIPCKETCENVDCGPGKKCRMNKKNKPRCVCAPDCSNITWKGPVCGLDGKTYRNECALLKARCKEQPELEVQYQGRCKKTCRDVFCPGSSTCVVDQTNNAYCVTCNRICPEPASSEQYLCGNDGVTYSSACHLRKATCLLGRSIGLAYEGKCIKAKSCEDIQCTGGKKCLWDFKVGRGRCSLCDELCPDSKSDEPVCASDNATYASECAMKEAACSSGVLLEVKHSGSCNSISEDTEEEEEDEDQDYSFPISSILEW
Sequence of Fibroblast growth factor 2 (Homo sapiens) (P09038 whole entry, looked up): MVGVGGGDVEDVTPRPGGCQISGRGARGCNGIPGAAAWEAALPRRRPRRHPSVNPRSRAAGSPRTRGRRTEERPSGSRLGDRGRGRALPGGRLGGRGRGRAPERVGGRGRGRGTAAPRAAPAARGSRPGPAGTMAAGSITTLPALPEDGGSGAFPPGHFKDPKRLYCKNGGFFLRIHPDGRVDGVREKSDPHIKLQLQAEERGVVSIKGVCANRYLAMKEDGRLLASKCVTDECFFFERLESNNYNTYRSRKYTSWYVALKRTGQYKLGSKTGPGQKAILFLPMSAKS

For the compound `[N-]=[N+]=NCc1ccccc1C[C@]1(C(=O)NCCN2CCOCC2)N=C(c2ccc(OCCCO)cc2)O[C@H]1c1ccccc1CN=[N+]=[N-]`, the composite z-score in experiment [1] was 1.09; in experiment [2] it was 1.21; in experiment [3], 1.43; in experiment [4], 0.99; in experiment [5], 1.11; in [6] it was 0.783. Further, the composite z-score with Lefty1 is 0.886; in experiment [8], 0.495; in experiment [10], 0.888; in [15], 0.803; in experiment [16] it was 0.0155; with Torsin-1A (Homo sapiens) [17], 0.0892. Also, the composite z-score with Torsin-1A (Homo sapiens) [18] was 0.938; in experiment [19], 1.45. In addition, the z-score in experiment [7] is 0.963; in experiment [9], 0.203 (inactive); in experiment [11] it was -6.14 (inactive); in experiment [12] it was -1.12 (inactive); in experiment [13], 1.34 (inactive); in experiment [14], -0.887 (inactive).

With `CC(=O)n1cc(C(O)C2C=CC3C(=O)N(c4ccccc4)C(=O)C3N2Nc2ccc(C#N)cc2)c2ccccc21` (stereo not given), the composite z-score in experiment [1] is 1.56; in experiment [2], 1.26; in experiment [3] it was 0.519; in [4] it was 0.893; in [5] it was 0.12; in [6] it was -0.856. Moreover, the composite z-score is -0.233 in the experiment with Lefty1; 1.38 in [8]; 0.523 in experiment [10]; 0.846 in experiment [15]; 0.11 in [16]; -0.467 with Torsin-1A (Homo sapiens) [17]. For the same compound, the composite z-score with Torsin-1A (Homo sapiens) [18] was 0.522; in experiment [19], -0.38. Moreover, the z-score in experiment [7] is 0.0139; in experiment [9] it was -0.985 (inactive); in [11] it was 0.853 (inactive); in experiment [12], -0.935 (inactive); in experiment [13], -0.512 (inactive); in [14] it was 0.1 (inactive).

In the case of `CCCNC(=O)[C@@]1(C)c2ccccc2C(=O)N(Cc2cc(C(F)(F)F)cc(C(F)(F)F)c2)[C@H]1c1ccc(CO)cc1`, the composite z-score in experiment [1] is 2.41; in experiment [2] it was 0.903; in experiment [3], 0.147; in [4], 0.267; in experiment [5], 0.127; in experiment [6] it was 0.68. Further, the composite z-score with Lefty1 was -0.524; in experiment [8] it was 0.463; in experiment [10], -0.332; in [15], -0.974; in experiment [16], -0.128; with Torsin-1A (Homo sapiens) [17], -0.0659. Moreover, the composite z-score in the experiment with Torsin-1A (Homo sapiens) [18] was -0.216; in [19] it was 0.103. The z-score in experiment [7] was -0.704; in experiment [9], 0.517 (inactive); in experiment [11] it was -5.52 (inactive); in experiment [12] it was -0.889 (inactive); in experiment [13] it was 0.0548 (inactive); in experiment [14], 0.532 (inactive).

Consider `C=CCOC(=O)[C@@H]1[C@H]2C(=O)O[C@H](c3ccccc3)[C@H](c3ccccc3)N2[C@H](c2ccc(OCCOC(=O)[C@H]3C[C@H]4C(=O)N[C@@H](Cc5ccccc5)C(=O)N4[C@H]3c3ccc(O)cc3)cc2)[C@@]12C(=O)Nc1ccc(I)cc12`, for which the composite z-score in experiment [1] came out at 1.77; in [2], 1.19; in experiment [3], 0.0087; in experiment [4], 0.521; in [5], 1.36; in experiment [6] it was 1.39. Besides, the composite z-score in the experiment on Lefty1 was 1.32; in [8], 0.815; in [10] it was 0.388; in experiment [15], 0.593; in [16], -0.0391; in the experiment with Torsin-1A (Homo sapiens) [17], 0.72. Also, the composite z-score with Torsin-1A (Homo sapiens) [18] came to 0.544; in experiment [19] it was 1.81. For the same compound, the z-score was -1.55 in experiment [7]; -1.79 (inactive) in experiment [9]; -0.409 (inactive) in [11]; -0.00469 (inactive) in experiment [12]; 5.82 (inactive) in [13]; 11.7 (active) in [14].

As for `CC(C)C[C@@H]1NC(=O)[C@@H]2C[C@H](C(=O)NCCCCN(C)C)[C@H](c3ccc(O)cc3)N2C1=O`, the composite z-score was 2.74 in experiment [1]; -0.494 in experiment [2]; -0.462 in experiment [3]; -0.838 in experiment [4]; -0.21 in experiment [5]; -0.0947 in [6]. Also, the composite z-score was -0.477 in the experiment on Lefty1; -0.153 in experiment [8]; -0.341 in [10]; -0.466 in experiment [15]; -0.0624 in [16]; 0.0266 with Torsin-1A (Homo sapiens) [17]. Moreover, the composite z-score with Torsin-1A (Homo sapiens) [18] is -0.271; in [19], 0.273. Also, the z-score in experiment [7] is -0.273; in experiment [9] it was 0.36 (inactive); in [11] it was 0.446 (inactive); in [12] it was -0.0311 (inactive); in experiment [13] it was -0.532 (inactive); in [14], -0.0914 (inactive).
